Screen size: about 220,000 compounds; about 830 (0.38%) were called active.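 The calls were made as follows: active = compound inhibiting the enzyme by more than half at any dose during confirmatory dose-response retesting; inconclusive = strong single-dose inhibitors picked by rank but not retested; inactive = the rest.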 These entries were drawn from the full list. Measured potencies and affinities stand elsewhere.

The target of this assay is Leucine aminopeptidase (Plasmodium falciparum (isolate 3D7)) (UniProt Q8IL11). Put plainly: P. falciparum M17LAP inhibitors, primary screen, biochemical, fluorogenic H-Leu-NHMec substrate, 1536-well (AID 1619).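 Also: plate controls were full reaction with DMSO carrier for no effect and no enzyme background for full effect.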 To be noted: recombinant M17LAP, H-Leu-NHMec fluorogenic kinetic assay; at 30 µM; active compounds read high.
Sequence of Leucine aminopeptidase (Plasmodium falciparum (isolate 3D7)) (Q8IL11 whole entry, looked up): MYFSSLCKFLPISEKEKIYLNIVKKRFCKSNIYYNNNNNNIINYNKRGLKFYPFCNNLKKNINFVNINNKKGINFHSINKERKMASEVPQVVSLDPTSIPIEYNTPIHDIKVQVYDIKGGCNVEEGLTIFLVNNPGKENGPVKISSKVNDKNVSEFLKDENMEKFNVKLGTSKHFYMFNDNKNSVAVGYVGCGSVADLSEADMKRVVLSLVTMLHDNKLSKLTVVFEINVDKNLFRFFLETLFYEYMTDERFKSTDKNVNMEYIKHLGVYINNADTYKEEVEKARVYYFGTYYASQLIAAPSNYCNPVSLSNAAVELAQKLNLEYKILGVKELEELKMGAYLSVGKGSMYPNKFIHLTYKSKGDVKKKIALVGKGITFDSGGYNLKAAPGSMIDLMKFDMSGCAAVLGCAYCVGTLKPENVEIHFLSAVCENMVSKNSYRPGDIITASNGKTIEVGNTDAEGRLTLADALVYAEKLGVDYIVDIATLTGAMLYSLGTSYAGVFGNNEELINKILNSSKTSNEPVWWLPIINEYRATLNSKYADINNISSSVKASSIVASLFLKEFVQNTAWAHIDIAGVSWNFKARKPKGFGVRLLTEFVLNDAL
Consider `CCn1c(SCC(=O)c2ccc(NS(=O)(=O)c3ccccc3)cc2)nnc1-c1cccs1`, for which the inhibition was 37% (inactive).

As for `C=CCn1c(SCC(=O)O)nnc1-c1cccs1`, the inhibition was 0.97% (inactive).

On to `CCC(=O)Nc1ccc(C(=O)CSc2nnc(-c3ccccc3F)n2C2CC2)cc1`, for which the inhibition is 4.72% (inactive).

Take `Cc1ccccc1OCc1nc2ccccc2c(=O)n1N`: the inhibition was -9.96% (inactive).

Consider `CCOc1ccc(S(=O)(=O)Nc2ccc(O)c(Sc3ncn[nH]3)c2)cc1`, for which the inhibition is 71.4% (inactive).

On to `COc1ccc(OC)c(S(=O)(=O)Nc2ccc(O)c(Sc3ncn[nH]3)c2)c1`, for which the inhibition is 38.9% (inactive).

For the molecule `Nc1c([N+](=O)[O-])cnnc1-c1ccccc1`, the inhibition was -9.73% (inactive).

Turning to `Cc1n[nH]c(C)c1CNCc1c(C(=O)N2CCCCCCC2)nc2ccc(Cl)cn12`, the inhibition is -4.57% (inactive).

`COc1ccc(NC(=O)CSc2nnc(NC(C)=O)s2)c([N+](=O)[O-])c1`: the inhibition is 11.8% (inactive).

Consider `CCOc1ccc(/C=C2\SC(=S)N(C(C(=O)O)c3ccccc3)C2=O)cc1OC` (stereo not drawn), for which the inhibition was 30.6% (inactive).

Consider `COc1cc(/C=C2\SC(=S)N(NS(=O)(=O)c3ccc(C)cc3)C2=O)cc(OC)c1OC`, for which the inhibition is 19.5% (inactive).

Take `COc1cc(/C=C2\SC(=S)N(NS(=O)(=O)c3ccccc3)C2=O)cc(OC)c1OC`: the inhibition is 27.3% (inactive).

On to `CCOc1ccc(/C=C2/SC(=S)N(C(C(=O)O)c3ccccc3)C2=O)cc1OCC` (stereo not drawn), for which the inhibition was 21.4% (inactive).

Consider `CCOc1ccc(/C=C2\SC(=S)N(NS(=O)(=O)c3ccccc3)C2=O)cc1OC`, for which the inhibition is 43.7% (inactive).

Regarding `CCOc1ccc(/C=C2\SC(=S)N(NS(=O)(=O)c3ccc(C)cc3)C2=O)cc1OC`, the inhibition is 21.5% (inactive).

Take `COc1cc(=O)n(C)c2c(O)cccc12`: the inhibition is 4.51% (inactive).

`Cc1nnc(NC(=O)CSc2nnc(Cc3ccccc3)n2Cc2ccccc2)s1`: the inhibition was 14.2% (inactive).

Take `CCN(Cc1ccccc1)S(=O)(=O)c1ccc2c(c1)NC(=O)CC(=O)N2`: the inhibition was 0.95% (inactive).

Turning to `CCCCC1=CC2=CC(=O)C(C)(OC(=O)CC)C(=O)C2=CN1CCc1c[nH]c2ccccc12` (stereo not drawn), the inhibition is -3.57% (inactive).

`CCCn1c(=O)c(C(=O)N/N=C/c2ccc(F)cc2)c(O)c2ccccc21`: the inhibition is -4.04% (inactive).

For `O=C(Cn1nc(-c2ccccc2)c2ccccc2c1=O)Nc1ccc2c(c1)nc1n2CCOC1`, the inhibition is -12.9% (inactive).

With `C=CCn1c(N)cc(=O)nc1SCC(=O)Nc1ccc(C)cc1`, the inhibition was 23.5% (inactive).

For the molecule `Cn1ccnc1SCC(=O)Nc1cccc2ccccc12`, the inhibition was 16.9% (inactive).

In the case of `C=CCn1c(SCC(=O)Nc2ccccc2OC)nc(O)c(CC)c1=O`, the inhibition was 35.8% (inactive).

As for `Cn1c(=O)c2c(nc(SCC(=O)Nc3ccccc3)n2C)n(C)c1=O`, the inhibition was 0.43% (inactive).

As to `C=CCn1c(N)cc(=O)nc1SCC(=O)Nc1ccccc1`, the inhibition was 20% (inactive).

Regarding `Nc1cc(=O)nc(SCC(=O)Nc2ccccc2)n1-c1ccccc1`, the inhibition was 22.1% (inactive).

`Nc1cc(=O)nc(SCC(=O)Nc2cccc3ccccc23)n1CCc1ccccc1`: the inhibition was 43.5% (inactive).

Consider `C=CCn1c(SCC(=O)Nc2cccc3ccccc23)nnc1-c1cnccn1`, for which the inhibition is 1.49% (inactive).

Turning to `COc1cc2c(cc1NC(=O)/C=C/c1ccc([N+](=O)[O-])cc1)oc1ccccc12`, the inhibition is -1.67% (inactive).

In the case of `CC1=C/C(=N\NC(=O)c2ccc(O)cc2)CC1`, the inhibition was 12.2% (inactive).

On to `COc1ccccc1-c1nnc(SC(C(=O)c2c[nH]c3ccccc23)c2ccccc2)n1C` (stereo not drawn), for which the inhibition is 6.65% (inactive).

For the molecule `CCCC(=O)NNC(=O)CCC(=O)Nc1ccccc1Cl`, the inhibition is 6.3% (inactive).

For the molecule `Cc1cc(-c2onc(C)c2C(=O)O)no1`, the inhibition was -2.33% (inactive).

In the case of `CC(C)C1CC(CCN2CCCCC2)(c2ccccc2)CCO1` (stereo not drawn), the inhibition was -6.12% (inactive).

On to `CC(=O)N1CCc2cc(C(=O)CN3CCN(c4ccccn4)CC3)ccc21`, for which the inhibition is 8.66% (inactive).

For the molecule `COc1ccc(Cl)cc1-c1nc(SCC(=O)NC(C)C(C)C)n[nH]1` (stereo not drawn), the inhibition was -5.32% (inactive).

In the case of `CCc1c(O)nc(SCC(=O)Nc2ccccc2)n(-c2ccccc2)c1=O`, the inhibition is -0.62% (inactive).

With `CCc1c(O)nc(SCc2ccccc2)n(C(C)CC)c1=O` (stereo not drawn), the inhibition was 36.5% (inactive).

As to `O=C(NCc1ccco1)C1CC(c2ccc(Cl)cc2)=NO1` (stereo not drawn), the inhibition is 2.33% (inactive).

Regarding `CC(C)(C)c1cc(C(=O)O)n(Cc2ccc(Cl)cc2Cl)n1`, the inhibition was -0.53% (inactive).

As to `O=Nc1c(O)n(Cc2ccc(Cl)cc2Cl)c2ccccc12`, the inhibition was -0.24% (inactive).

As for `O=C(COC(=O)C1(c2ccc(Cl)cc2)CCCC1)NCc1ccco1`, the inhibition was -0.44% (inactive).

Consider `Oc1ccc(/C=N/NC(=S)Nc2cccnc2)cc1`, for which the inhibition was 33.2% (inactive).

Consider `Fc1ccc(/C=N/NC(=S)Nc2cccnc2)cc1F`, for which the inhibition was 8.17% (inactive).

Turning to `O=C(CSc1nnc(-c2ccc(Cl)cc2)n1Cc1ccco1)NCc1ccc2c(c1)OCO2`, the inhibition is 7.75% (inactive).

`O=C(N/N=C/c1cccs1)c1cccc2cc[nH]c12`: the inhibition was 8.58% (inactive).

Turning to `CCS(=O)(=O)C1=NN2C(=N)/C(=C\c3ccc(SCc4ccco4)o3)C(=O)N=C2S1`, the inhibition is 33.6% (inactive).

`C=CCOc1ccc(/C=C2\C(=N)N3N=C(S(=O)(=O)CC)SC3=NC2=O)cc1OC`: the inhibition was 1.58% (inactive).

For `COc1ccc(/C=C/C(=O)NCC(=O)N2CCC(N(C)CCN3CCOCC3)CC2)cc1OC`, the inhibition is 0.93% (inactive).

As for `COC(=O)c1sc2nc(CN3CCN(c4ccc(OC)cc4)CC3)[nH]c(=O)c2c1C`, the inhibition is 0.73% (inactive).

`O=C(COC(=O)c1ccccc1NC(=O)C1CC1)c1ccc2c(c1)OCCO2`: the inhibition is 12.2% (inactive).

`CC(C)C(=O)Nc1ccccc1C(=O)OCC(=O)c1ccc2c(c1)OCCO2`: the inhibition is 0.77% (inactive).

`O=Cc1ccc(-c2cccc(C(=O)O)c2)o1`: the inhibition is 17% (inactive).

For the molecule `O=C1c2ccccc2C(=O)N1CCCc1nc(-c2ccncc2)no1`, the inhibition was -5.77% (inactive).

Take `CCOC(=O)N1CCN(C(=O)CCN2C(=O)COc3ccc(C)cc32)CC1`: the inhibition is -3.49% (inactive).

In the case of `Cc1c(NC(=O)CSc2nc3ccccc3s2)c(=O)n(-c2ccccc2)n1C`, the inhibition is 14.2% (inactive).

As to `CN1CCC(Oc2ccccc2Sc2ccccc2)CC1`, the inhibition is 2.7% (inactive).

For the molecule `Cc1ccc(S(=O)(=O)Nc2ccccc2C(=O)Nc2ccc(S(=O)(=O)Nc3nccc(C)n3)cc2)cc1`, the inhibition is -17.2% (inactive).

Regarding `Cc1nnc(SCC(=O)Nc2ccccc2)[nH]c1=O`, the inhibition is 41.7% (inactive).

As for `CC(=O)Nc1ccc(NC(=O)CSc2nnc(C)c(=O)[nH]2)cc1`, the inhibition was 5.47% (inactive).

As for `Cc1cccc(C)c1NC(=O)CSc1nnc(C)c(=O)[nH]1`, the inhibition was 15.2% (inactive).

As to `Cc1nnc(SCC(=O)Nc2ccc3c(c2)OCO3)[nH]c1=O`, the inhibition is 6.76% (inactive).

As to `O=c1c2ccccc2nnn1Cc1ccc2ccccc2c1`, the inhibition is -5.34% (inactive).

As for `COc1ccc(-n2c(SC(CN3CCCCC3)CN3CCCC3=O)nc3ccccc3c2=O)cc1` (stereo not drawn), the inhibition is 0.58% (inactive).

Take `CCOc1cc(C=C2C(=O)c3ccccc3C2=O)ccc1OCC(=O)Nc1ccc(C)cc1`: the inhibition is 6.24% (inactive).

As for `CCOC(=O)C1=C(O)/C(=C/c2ccc(OCC(=O)O)c(OC)c2)SC1=Nc1ccc(OC)cc1`, the inhibition is 41.7% (inactive).

`CCOC(=O)C1=C(O)/C(=C/c2ccc(OCC(=O)O)c(OCC)c2)SC1=Nc1ccccc1`: the inhibition is 43.5% (inactive).

`CCOC(=O)C1=C(O)/C(=C/c2ccc(OCC(=O)O)c(OC)c2)SC1=Nc1ccc(OCC)cc1`: the inhibition was 38.5% (inactive).

`Cc1ccc(C(=O)Nc2nc3ccc(S(C)(=O)=O)cc3s2)o1`: the inhibition is 48.6% (inactive).

For the molecule `CCOc1cc(S(=O)(=O)NC2CCCCCC2)ccc1F`, the inhibition is 4.34% (inactive).

For `Cc1ccc(Nc2nnc(SCC(=O)NC3CCS(=O)(=O)C3)s2)c(C)c1` (stereo not drawn), the inhibition was 9.77% (inactive).

Turning to `Cc1cccc(Nc2nc3ccccc3s2)c1C`, the inhibition was 0.94% (inactive).

In the case of `O=C1CCCCC1Sc1nnc(Nc2ccccc2)s1` (stereo not drawn), the inhibition was 16.7% (inactive).

For `CCc1ccc(Nc2nnc(SCC(=O)N(C)C3CCS(=O)(=O)C3)s2)cc1` (stereo not drawn), the inhibition is 6.41% (inactive).

For `Cc1cccc(Nc2nnc(SCC(=O)N(C)C3CCS(=O)(=O)C3)s2)c1C` (stereo not drawn), the inhibition was 35% (inactive).

For `Cc1nc(CSc2nnc(Nc3cccc(C)c3C)s2)cs1`, the inhibition is 22.7% (inactive).

With `Cc1cccc(Nc2nnc(SCC3CCCCO3)s2)c1C` (stereo not drawn), the inhibition is 13.4% (inactive).

In the case of `Cc1ccc(Nc2nnc(SCC(=O)c3ccc(Br)s3)s2)c(C)c1`, the inhibition was 27.2% (inactive).

As for `CCSc1ccc2cc(OC)ccc2[n+]1CC`, the inhibition was 2.2% (inactive).

In the case of `Cc1ccc(NC(=O)CNCc2ccccc2)cc1Br`, the inhibition was 1.6% (inactive).

For `CCC(C)(C)n1nnnc1CN1CCN(C(c2ccccc2)c2ccccc2)CC1`, the inhibition was 7.37% (inactive).

For the molecule `O=C1CSC2(CCCCC2)N1CCO`, the inhibition is 15.1% (inactive).

As for `O=S1(=O)CCC(NC(=S)NC2CCS(=O)(=O)C2)C1` (stereo not drawn), the inhibition was 1.24% (inactive).

For `CCOCCCNC(=S)N1C2CCC1CC(NC(=O)NC13CC4CC(CC(C4)C1)C3)C2` (stereo not drawn), the inhibition was 2.02% (inactive).

As for `C=CC(=O)N=c1sc2ccccc2n1-c1ccccc1`, the inhibition is -2.28% (inactive).

For `c1ccc(-c2ccccc2OCCCN2CCCCCC2)cc1`, the inhibition is -1.36% (inactive).

With `Cc1cccc(NS(=O)(=O)c2cnc[nH]2)c1`, the inhibition is -0.29% (inactive).

Regarding `CCCCN=C(C)C1=C(O)CSC1=O`, the inhibition is 12.4% (inactive).

Take `CC(C)c1ccc(Nc2nnc(SC3CCOC3=O)s2)cc1` (stereo not drawn): the inhibition is 32.8% (inactive).

`Cc1ccc(Nc2nnc(SCC3CCCCO3)s2)cc1` (stereo not drawn): the inhibition was 13.8% (inactive).

Consider `Cc1cc(C)n(-c2ccc(C(=O)Nc3nnc(C4CC4)s3)cc2)n1`, for which the inhibition is 4.37% (inactive).

Take `COc1ccc(OC)c(NC(=O)c2ccc(CSc3nnc(C)s3)cc2)c1`: the inhibition was -1.27% (inactive).

For `N/C(=N\OC(=O)COc1ccc(Br)cc1Cl)c1ccccn1`, the inhibition was -6.93% (inactive).

`O=C(C1=NN(c2ccccc2)C2C(=O)N(c3ccc(Cl)cc3)C(=O)C12)c1ccccc1` (stereo not drawn): the inhibition was 4.99% (inactive).

Turning to `O=C1C(C2=NC(c3ccccn3)C3C(=O)N(c4ccccc4)C(=O)C23)=C(O)c2ccccc21` (stereo not drawn), the inhibition is -11% (inactive).

Turning to `O=C1C(C2=NC(c3ccccn3)C3C(=O)N(c4ccc(Cl)cc4Cl)C(=O)C23)=C(O)c2ccccc21` (stereo not drawn), the inhibition is 3.81% (inactive).

Consider `O=C1C(C2=NC(c3ccccn3)C3C(=O)N(c4ccc(OC(F)(F)F)cc4)C(=O)C23)=C(O)c2ccccc21` (stereo not drawn), for which the inhibition was -6.84% (inactive).

Source of the values: PubChem BioAssay AID1619 (SRMLSC, 2009).
